Each structure is given as a SMILES string. Several values for one entry are separate records, joined by “and”; a condition that tells them apart may be missing. Equal values may be shown once.

Test [1] concerns the target Sphingosine kinase 1 (Homo sapiens) (UniProt Q9NYA1). The settings on record: at 1 µM.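 Further: mean SPHK1 inhibition value reported from the GSK PKIS kinase panel screen.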
The target in test [2] is T1, Sphingosine kinase 2 (Homo sapiens) (UniProt Q9NRA0).
T1 sequence (whole entry): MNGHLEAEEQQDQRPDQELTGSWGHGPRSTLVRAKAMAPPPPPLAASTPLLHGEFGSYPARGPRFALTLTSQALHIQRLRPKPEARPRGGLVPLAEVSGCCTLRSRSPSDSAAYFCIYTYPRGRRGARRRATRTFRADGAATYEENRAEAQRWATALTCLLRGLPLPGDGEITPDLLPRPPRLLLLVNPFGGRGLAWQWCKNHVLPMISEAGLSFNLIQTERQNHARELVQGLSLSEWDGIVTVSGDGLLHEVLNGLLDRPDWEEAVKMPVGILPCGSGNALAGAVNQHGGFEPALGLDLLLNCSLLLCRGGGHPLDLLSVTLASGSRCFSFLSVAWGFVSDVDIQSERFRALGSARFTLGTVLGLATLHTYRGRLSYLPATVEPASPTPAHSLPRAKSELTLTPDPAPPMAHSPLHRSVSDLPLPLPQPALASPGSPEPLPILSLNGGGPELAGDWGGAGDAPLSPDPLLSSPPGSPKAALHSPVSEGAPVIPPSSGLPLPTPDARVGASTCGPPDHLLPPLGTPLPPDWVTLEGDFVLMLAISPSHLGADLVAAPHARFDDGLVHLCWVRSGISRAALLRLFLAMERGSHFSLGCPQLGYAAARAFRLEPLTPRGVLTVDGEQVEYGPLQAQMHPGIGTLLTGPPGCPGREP
To be noted: at 0.1 µM.

In test [3] the target is T1, Sphingosine kinase 2 (Homo sapiens). To be noted: at 1 µM.
Test [4] concerns the target Casein kinase II subunit alpha (Homo sapiens) (UniProt P68400). To be noted: at 0.1 µM.
The target is the same in test [5]. To be noted: at 1 µM.
Test [6] concerns the target T2, Inhibitor of nuclear factor kappa-B kinase subunit alpha (Homo sapiens) (UniProt O15111).
T2 sequence (whole entry): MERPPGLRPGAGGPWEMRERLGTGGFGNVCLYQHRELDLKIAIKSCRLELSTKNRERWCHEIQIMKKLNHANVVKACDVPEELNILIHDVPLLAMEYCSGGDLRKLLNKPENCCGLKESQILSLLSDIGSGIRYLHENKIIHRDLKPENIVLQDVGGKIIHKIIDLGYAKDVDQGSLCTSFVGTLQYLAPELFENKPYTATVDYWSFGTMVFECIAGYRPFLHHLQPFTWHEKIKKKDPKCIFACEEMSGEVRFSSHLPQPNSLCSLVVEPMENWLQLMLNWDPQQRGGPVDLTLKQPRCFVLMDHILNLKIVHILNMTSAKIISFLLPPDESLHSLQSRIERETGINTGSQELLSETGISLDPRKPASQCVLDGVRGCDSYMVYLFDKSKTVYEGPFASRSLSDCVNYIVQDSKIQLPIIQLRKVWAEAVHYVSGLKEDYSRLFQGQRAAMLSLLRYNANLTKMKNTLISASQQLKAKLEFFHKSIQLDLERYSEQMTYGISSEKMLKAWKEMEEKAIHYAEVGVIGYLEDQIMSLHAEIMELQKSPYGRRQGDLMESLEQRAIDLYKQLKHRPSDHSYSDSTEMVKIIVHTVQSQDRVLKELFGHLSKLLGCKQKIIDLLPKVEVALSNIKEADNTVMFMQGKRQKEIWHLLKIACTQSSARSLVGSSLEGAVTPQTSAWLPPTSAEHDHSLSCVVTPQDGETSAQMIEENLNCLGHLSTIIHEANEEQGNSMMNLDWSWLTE
To be noted: at 0.1 µM.

The target in test [7] is T2, Inhibitor of nuclear factor kappa-B kinase subunit alpha (Homo sapiens). To be noted: at 1 µM.
In test [8] the target is T3, Inhibitor of nuclear factor kappa-B kinase subunit beta (Homo sapiens) (UniProt O14920).
T3 sequence (whole entry): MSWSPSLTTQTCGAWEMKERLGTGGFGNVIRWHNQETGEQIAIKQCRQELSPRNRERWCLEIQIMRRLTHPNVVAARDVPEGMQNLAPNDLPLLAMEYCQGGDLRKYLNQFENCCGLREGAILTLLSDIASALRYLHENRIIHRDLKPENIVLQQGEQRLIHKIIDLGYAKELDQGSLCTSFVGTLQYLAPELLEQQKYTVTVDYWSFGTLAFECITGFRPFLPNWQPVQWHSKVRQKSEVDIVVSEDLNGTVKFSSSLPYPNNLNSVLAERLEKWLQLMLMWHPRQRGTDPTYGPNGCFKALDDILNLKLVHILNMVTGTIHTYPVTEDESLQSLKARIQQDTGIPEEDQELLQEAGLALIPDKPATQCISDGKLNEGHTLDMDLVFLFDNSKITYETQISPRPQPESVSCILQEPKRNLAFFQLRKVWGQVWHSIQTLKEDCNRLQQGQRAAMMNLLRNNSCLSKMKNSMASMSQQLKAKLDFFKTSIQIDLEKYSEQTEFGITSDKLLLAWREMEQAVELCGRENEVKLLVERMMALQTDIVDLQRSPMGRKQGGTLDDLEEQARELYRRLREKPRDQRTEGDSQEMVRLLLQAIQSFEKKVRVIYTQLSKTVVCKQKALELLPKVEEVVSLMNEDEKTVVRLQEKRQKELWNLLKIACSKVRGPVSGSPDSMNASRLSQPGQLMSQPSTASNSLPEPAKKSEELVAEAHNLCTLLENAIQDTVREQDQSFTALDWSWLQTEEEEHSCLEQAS
The settings on record: at 0.1 µM.

Test [9] deals with T3, Inhibitor of nuclear factor kappa-B kinase subunit beta (Homo sapiens). The settings on record: at 1 µM.
The target in test [10] is T4, Inhibitor of nuclear factor kappa-B kinase subunit epsilon (Homo sapiens) (UniProt Q14164).
T4 sequence (whole entry): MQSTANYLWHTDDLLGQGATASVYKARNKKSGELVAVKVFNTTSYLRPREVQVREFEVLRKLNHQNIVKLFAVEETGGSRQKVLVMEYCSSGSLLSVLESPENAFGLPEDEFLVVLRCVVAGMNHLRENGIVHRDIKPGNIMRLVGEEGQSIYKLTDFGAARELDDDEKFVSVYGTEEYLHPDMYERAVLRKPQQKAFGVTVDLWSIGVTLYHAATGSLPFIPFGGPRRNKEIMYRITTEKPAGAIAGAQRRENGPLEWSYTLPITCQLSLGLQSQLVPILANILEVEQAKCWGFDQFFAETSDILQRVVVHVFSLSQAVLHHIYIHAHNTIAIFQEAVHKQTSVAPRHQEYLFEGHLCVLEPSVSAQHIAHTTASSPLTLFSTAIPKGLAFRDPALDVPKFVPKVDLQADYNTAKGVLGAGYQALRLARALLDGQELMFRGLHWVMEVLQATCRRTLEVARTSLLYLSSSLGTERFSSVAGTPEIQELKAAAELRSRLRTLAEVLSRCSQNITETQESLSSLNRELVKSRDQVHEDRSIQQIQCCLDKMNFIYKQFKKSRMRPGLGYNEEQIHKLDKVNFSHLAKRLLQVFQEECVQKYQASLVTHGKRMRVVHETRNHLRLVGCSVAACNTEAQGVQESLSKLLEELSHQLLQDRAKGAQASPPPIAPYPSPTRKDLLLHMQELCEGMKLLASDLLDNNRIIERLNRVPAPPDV
To be noted: at 0.1 µM.

Test [11] deals with T4, Inhibitor of nuclear factor kappa-B kinase subunit epsilon (Homo sapiens). The settings on record: at 1 µM.
The target of test [12] is T5, Serine/threonine-protein kinase Nek1 (Homo sapiens) (UniProt Q96PY6).
T5 sequence (whole entry): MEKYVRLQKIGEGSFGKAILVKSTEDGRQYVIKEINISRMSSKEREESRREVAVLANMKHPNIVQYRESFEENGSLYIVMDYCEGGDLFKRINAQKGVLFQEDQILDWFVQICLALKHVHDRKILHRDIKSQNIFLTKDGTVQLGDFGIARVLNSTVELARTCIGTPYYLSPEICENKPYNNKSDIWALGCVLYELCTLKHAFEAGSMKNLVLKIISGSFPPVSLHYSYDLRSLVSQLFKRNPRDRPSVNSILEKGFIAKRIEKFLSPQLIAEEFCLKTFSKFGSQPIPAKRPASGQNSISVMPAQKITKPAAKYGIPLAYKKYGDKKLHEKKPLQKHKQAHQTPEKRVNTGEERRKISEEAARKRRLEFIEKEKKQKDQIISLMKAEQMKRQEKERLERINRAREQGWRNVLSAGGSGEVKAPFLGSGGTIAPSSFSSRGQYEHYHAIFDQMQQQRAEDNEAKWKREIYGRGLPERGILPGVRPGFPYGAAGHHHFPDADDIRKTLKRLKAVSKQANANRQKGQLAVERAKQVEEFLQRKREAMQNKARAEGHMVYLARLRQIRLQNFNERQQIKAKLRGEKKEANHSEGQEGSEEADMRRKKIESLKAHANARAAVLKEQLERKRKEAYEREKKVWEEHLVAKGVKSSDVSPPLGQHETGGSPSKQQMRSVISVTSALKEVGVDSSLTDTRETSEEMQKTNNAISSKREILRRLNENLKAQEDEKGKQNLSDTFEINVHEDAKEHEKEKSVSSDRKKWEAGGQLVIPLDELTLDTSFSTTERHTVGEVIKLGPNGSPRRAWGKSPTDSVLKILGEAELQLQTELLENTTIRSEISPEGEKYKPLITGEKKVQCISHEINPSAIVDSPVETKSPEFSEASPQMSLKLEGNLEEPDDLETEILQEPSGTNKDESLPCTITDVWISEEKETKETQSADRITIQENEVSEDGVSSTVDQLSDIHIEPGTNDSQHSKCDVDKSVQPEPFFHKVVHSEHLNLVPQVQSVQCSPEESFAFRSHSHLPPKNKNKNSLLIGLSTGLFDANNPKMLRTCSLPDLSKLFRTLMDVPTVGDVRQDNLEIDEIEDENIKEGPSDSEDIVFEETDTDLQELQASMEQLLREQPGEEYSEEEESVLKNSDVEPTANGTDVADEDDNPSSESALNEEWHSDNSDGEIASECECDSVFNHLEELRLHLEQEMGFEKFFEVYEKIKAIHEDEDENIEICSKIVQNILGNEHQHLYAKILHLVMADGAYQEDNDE
The settings on record: at 0.1 µM.

In test [13] the target is T5, Serine/threonine-protein kinase Nek1 (Homo sapiens). The settings on record: at 1 µM.
Test [14] deals with T6, Serine/threonine-protein kinase Nek2 (Homo sapiens) (UniProt P51955).
T6 sequence (whole entry): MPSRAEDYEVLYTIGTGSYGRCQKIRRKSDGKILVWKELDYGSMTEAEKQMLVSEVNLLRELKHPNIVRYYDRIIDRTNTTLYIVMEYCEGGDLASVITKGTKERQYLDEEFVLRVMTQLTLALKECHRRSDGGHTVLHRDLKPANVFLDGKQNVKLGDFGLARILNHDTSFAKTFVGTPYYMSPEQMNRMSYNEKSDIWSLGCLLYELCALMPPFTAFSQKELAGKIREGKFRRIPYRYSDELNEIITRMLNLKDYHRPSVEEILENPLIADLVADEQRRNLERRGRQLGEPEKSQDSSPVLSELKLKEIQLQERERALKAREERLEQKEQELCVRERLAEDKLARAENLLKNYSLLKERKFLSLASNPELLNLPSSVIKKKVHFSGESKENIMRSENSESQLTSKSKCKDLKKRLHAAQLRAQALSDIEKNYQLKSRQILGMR
The settings on record: at 0.1 µM.

Test [15] concerns the target T6, Serine/threonine-protein kinase Nek2 (Homo sapiens). The settings on record: at 1 µM.
In test [16] the target is Serine/threonine-protein kinase Nek6 (Homo sapiens) (UniProt Q9HC98). To be noted: at 0.1 µM.
Sequence of Serine/threonine-protein kinase Nek6 (Homo sapiens) (Q9HC98 whole entry): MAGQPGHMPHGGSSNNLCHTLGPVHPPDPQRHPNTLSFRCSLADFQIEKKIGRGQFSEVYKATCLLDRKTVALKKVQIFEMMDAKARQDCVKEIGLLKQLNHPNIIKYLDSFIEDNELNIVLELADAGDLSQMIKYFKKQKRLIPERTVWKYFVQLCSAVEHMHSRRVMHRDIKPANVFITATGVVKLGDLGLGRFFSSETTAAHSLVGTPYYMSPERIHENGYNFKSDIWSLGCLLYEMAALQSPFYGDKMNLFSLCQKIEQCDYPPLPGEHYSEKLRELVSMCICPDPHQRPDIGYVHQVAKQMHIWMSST
Test [17] shares this target. The settings on record: at 1 µM.
Test [18] addresses Serine/threonine-protein kinase Nek7 (Homo sapiens) (UniProt Q8TDX7). To be noted: at 0.1 µM.
Test [19] shares this target. The settings on record: at 1 µM.
Test [20] deals with T7, Serine/threonine-protein kinase Nek9 (Homo sapiens) (UniProt Q8TD19).
T7 sequence (whole entry): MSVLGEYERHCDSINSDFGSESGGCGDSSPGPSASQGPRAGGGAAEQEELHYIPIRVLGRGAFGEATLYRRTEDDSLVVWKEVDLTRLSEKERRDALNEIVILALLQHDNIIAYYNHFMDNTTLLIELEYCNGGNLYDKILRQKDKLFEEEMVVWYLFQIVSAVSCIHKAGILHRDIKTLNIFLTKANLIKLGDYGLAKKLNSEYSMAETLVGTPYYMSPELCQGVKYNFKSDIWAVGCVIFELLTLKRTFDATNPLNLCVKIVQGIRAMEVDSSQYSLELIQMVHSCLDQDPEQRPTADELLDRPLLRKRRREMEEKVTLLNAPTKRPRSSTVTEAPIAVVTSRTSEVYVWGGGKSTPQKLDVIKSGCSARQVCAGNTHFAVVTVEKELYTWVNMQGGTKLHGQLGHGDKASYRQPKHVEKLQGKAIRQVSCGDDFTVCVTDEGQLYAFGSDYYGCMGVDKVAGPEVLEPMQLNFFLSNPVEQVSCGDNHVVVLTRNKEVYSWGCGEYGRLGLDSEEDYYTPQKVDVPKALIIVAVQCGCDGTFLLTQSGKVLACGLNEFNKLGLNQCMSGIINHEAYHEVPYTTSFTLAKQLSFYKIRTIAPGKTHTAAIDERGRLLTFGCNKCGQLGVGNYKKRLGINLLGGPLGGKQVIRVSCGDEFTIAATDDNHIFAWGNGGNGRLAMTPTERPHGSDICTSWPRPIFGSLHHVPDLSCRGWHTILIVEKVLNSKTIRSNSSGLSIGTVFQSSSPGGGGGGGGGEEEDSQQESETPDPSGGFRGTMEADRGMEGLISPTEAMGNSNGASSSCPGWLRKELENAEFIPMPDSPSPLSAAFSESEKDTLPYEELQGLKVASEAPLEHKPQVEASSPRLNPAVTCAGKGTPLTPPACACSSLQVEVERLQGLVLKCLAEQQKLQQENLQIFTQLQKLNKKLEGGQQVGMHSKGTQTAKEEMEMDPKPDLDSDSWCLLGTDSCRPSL
To be noted: at 0.1 µM.

Sequence of Serine/threonine-protein kinase Nek7 (Homo sapiens) (Q8TDX7 whole entry, looked up): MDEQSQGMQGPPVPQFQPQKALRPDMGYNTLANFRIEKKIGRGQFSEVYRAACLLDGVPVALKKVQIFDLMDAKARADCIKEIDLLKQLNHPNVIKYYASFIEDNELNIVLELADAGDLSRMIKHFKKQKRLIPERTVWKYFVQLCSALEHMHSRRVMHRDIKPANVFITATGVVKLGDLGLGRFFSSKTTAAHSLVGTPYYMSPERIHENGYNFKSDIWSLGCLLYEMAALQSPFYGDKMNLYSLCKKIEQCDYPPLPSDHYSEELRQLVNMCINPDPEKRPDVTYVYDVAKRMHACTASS
Sequence of Casein kinase II subunit alpha (Homo sapiens) (P68400 whole entry, looked up): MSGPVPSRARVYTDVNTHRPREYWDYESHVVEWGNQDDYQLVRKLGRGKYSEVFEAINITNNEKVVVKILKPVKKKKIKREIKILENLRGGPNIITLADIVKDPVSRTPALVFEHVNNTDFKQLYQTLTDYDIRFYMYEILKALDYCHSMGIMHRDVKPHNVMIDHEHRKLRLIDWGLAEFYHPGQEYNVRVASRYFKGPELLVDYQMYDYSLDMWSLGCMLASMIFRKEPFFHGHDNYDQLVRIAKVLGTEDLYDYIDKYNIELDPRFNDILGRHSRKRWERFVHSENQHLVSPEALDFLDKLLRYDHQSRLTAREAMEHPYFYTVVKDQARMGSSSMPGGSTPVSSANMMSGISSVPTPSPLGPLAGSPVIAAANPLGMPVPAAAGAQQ
Sequence of Sphingosine kinase 1 (Homo sapiens) (Q9NYA1 whole entry): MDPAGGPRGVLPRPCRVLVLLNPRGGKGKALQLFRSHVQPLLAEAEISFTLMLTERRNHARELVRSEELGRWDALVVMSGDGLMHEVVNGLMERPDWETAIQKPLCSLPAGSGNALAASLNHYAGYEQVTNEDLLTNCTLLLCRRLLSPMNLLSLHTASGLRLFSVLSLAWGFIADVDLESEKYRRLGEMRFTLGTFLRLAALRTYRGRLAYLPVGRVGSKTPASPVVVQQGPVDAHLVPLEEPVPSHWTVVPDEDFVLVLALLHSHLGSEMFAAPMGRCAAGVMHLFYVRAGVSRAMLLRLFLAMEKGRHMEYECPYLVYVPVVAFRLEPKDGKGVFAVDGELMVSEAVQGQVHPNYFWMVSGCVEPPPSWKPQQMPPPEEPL

The term inhibition denotes the change of the read-out against control, counted positive when it falls. Regarding `Nc1nccc(-c2c(-c3ccc(F)cc3)ncn2C2CCNCC2)n1`, the inhibition was 5.1% and -0.03% in [1]; 0.57% and 0.62% in [2]; 1.73% and 0.57% in test [3]; 0.26% and 2.91% in test [4]; 18% and 2.93% in [5]; 5.16% and -0.81% in test [6]. Besides, the inhibition in test [7] is 8.44% and 4.4%; in test [8] it was -3.54% and 0.6%; in test [9], -2.15% and 0.23%; in [10] it was -4.18% and 0.25%; in test [11], -3.35% and 1.18%; in test [12], -2.75% and -0.7%. The inhibition was 0.36% and 1.29% in test [13]; -3.4% and 0.5% in test [14]; -4.07% and 0.05% in [15]; -2.7% and -2.19% in [16]; -2.93% and 2.63% in [17]; -2.09% and 0.15% in test [18]. Also, the inhibition in test [19] is -4.78% and 0.13%; in test [20], 0.73% and -1.84%.

The values are drawn from ChEMBL document CHEMBL1961873, “Compounds: GSK PKIS; Assays: Nanosyn kinase panel” (2012).
